Inconclusive results are not listed. A call without a number means that no potency is given here. Unmarked numbers belong to inactive results. The source made the active and inactive calls. Calls come from the whole dose curve; as a rule, active = well fitted cell-killing curve with a large enough effect in the repeat runs; inconclusive = weak or mixed curves, or effect the other way; inactive = flat fitted curve, though single readings scatter.
Potency is the fitted concentration of half-maximal effect.

This experiment in a line: qHTS assay to identify small molecule agonists of the estrogen receptor beta (ER-beta) signaling pathway - cell viability counter screen (AID 1259380). Note: nearly all actives have a fitted effect of over 30% in size. The settings on record: ER-beta-bla HEK293T viability, CellTiter-Glo luminescence, 16 h; series mostly up to 92.4 µM. An excerpt: National Center for Advancing Translational Sciences [NCATS]
NIH Chemical Genomics Center [NCGC]
U.S. Environmental Protection Agency [EPA]
National Institutes of Environmental Health Sciences [NIEHS]
National Toxicology Program [NTP]
U.S. Food and Drug Administration [FDA]
Estrogen receptor (ER), a nuclear hormone receptor, plays an important role in development, metabolic homeostasis and reproduction. Two subtypes of ER, ER-alpha and ER-beta, have similar expression patterns with some uniqueness in both types. Endocrine disrupting chemicals (EDCs) and their interactions with steroid hormone receptors like ER causes disruption of normal endocrine function. To identify the compounds that activate ER signaling, an ER beta-UAS-bla GripTite cell line (Life Technologies, Madison, WI, USA) containing a beta-lactamase reporter gene under the control of an UAS response element was used to screen Tox21 10K compound library. The cytotoxicity of the Tox21 compound library against the ER-beta-bla cell line was tested in parallel by measuring the cell viability using CellTiter-Glo assay in the same wells.
Tox21 Assay Protocol Summary:
ER-beta-UAS-bla HEK293T cells were dispensed at 2,000 cells/5 uL of assay medium containing 2% charcoal stripped FBS per well into black wall/clear-bottom 1536-well plates using a Multidrop Combi (ThermoFisher Scientific, Waltham, MA) dispenser. After the assay plates were incubated at a 37C and 5% CO2 for 6 hr, 23 nL of compounds dissolved in DMSO, positive controls or DMSO only was transferred to the assay plate by a Pintool station (Kalypsys, San Diego, CA). The plates were incubated at 37C and 5% CO2 for 16 hr. Then 1 uL of LiveBLAzerTM B/G FRET substrate was added using a BioRAPTR FRD (Flying Reagent Dispenser, Aurora Discovery, San Diego, CA) and then the plates were incubated at room temperature for 2 hours, and fluorescence intensity was measured by an Envision plate reader (PerkinElmer, Shelton, CT). For cell viability readout that measures cytotoxicity, 4 uL/well of CellTiter-Glo reagent was added into the assay plates using a FRD. After 30 min incubation at room temperature, the luminescence intensity in the plates was measured using a ViewLux (PerkinElmer) plate reader.
Turning to `Nc1ccn([C@H]2CS[C@@H](CO)O2)c(=O)n1`, the Potency result was “inactive”.

`CO[C@@H]1[C@@H](OC)[C@H](C)[C@@](O)(CC(=O)O)O[C@H]1[C@H](C)[C@H]1O[C@@]2(CC[C@@](C)([C@H]3CC[C@@](C)([C@@H]4O[C@@H]([C@H]5O[C@](C)(O)[C@H](C)C[C@@H]5C)C[C@@H]4OC4C[C@H](OC)[C@@H](OC)[C@H](C)O4)O3)O2)C[C@H](O)[C@H]1C` (stereo not given in full): the Potency is 1.88 µM (active). The same measure, in the same setting: in the case of `Cc1cn([C@H]2C[C@H](F)[C@@H](CO)O2)c(=O)[nH]c1=O` it was “inactive”.

Turning to `CCc1ccc(C)cc1`, the Potency result is “inactive”. Still for that read-out and setting: the result for `CC(C)(C)C(O)/C=C/c1ccc2c(c1)OCO2` (stereo not given) reads “inactive”.

On to `O=C(O)c1ccc(O)cc1O`, for which the Potency entry was “inactive”.

With `CC(CN(CCN(CC(C)OCCO)CC(C)OCCO)CC(C)OCCO)OCCO` (stereo not given), the Potency result was “inactive”.

With `O=C(O)CCC(=O)OC[C@@H](NC(=O)C(Cl)Cl)[C@H](O)c1ccc([N+](=O)[O-])cc1`, the Potency entry was “inactive”. Same read-out and setting: the result for `COc1cc(NC(C)CCCN)c2ncccc2c1` (stereo not given) reads “inactive”; that for `C[C@@H]1C[C@H]2[C@@H]3CCC4=CC(=O)C=C[C@]4(C)[C@@]3(F)[C@@H](O)C[C@]2(C)[C@@]1(O)C(=O)COP(=O)(O)O`, “inactive”; that for `CC(C)CC(O)CC(C)C`, “inactive”.

As for `COC1CCC=CO1` (stereo not given), the Potency result is “inactive”.

`CC(=O)Oc1cccc(O)c1`: the Potency entry is “inactive”. The same measure, in the same setting: in the case of `C=CCOC(=O)COCCC(C)C` it was “inactive”; in that of `BrC(Br)C(Br)Br`, “inactive”; in that of `CC(C)N(C)C`, “inactive”. Same read-out and setting: the result for `O=C(O)CNC(=O)c1ccccc1I` reads “inactive”; that for `CCCCCCOC(=O)CCCCC`, “inactive”. On the same count and under the same terms, in the case of `CSCC[C@H](NC(=O)[C@H](Cc1c[nH]c2ccccc12)NC(=O)CCNC(=O)OC(C)(C)C)C(=O)N[C@@H](CC(=O)O)C(=O)N[C@@H](Cc1ccccc1)C(N)=O` it was “inactive”. On to `CC(C)OC(=O)c1ccccc1C(=O)OC(C)C`, for which the Potency entry was “inactive”.

Consider `CCCCC(CC)COS(=O)(=O)O` (stereo not given), for which the Potency entry is “inactive”. Consider `CC(C)(O)CCc1ccccc1`, for which the Potency result was “inactive”.

As to `CC1C(C)(C)C2=C(C(=O)CCC2)C1(C)C` (stereo not given), the Potency entry was “inactive”.

`C/C(C=O)=C\c1ccccc1`: the Potency result was “inactive”. On the same count and under the same terms, in the case of `CCO[Si](C)(CCCOCC1CO1)OCC` (stereo not given) it was “inactive”. Regarding `CC1=CC[C@@H]2C[C@H]1C2(C)C`, the activity change, negative = cytotoxicity is 5.66% [at 19 µM]. `CN(C)CC/C=C1\c2ccccc2Sc2ccc(Cl)cc21`: the Potency was 23.7 µM (active). The same measure, in the same setting: in the case of `O=C(Nc1ccc(C(=O)O)c(O)c1)c1ccccc1` it was “inactive”; in that of `CC(C)C(=O)OCCOc1ccccc1`, “inactive”. Same read-out and setting: in the case of `COc1cc(NS(=O)(=O)c2ccc(N)cc2)nc(C)n1` it was “inactive”; in that of `CC[C@@H](CO)NCCN[C@@H](CC)CO`, “inactive”; in that of `COC(OC)OC`, “inactive”. As for `CCNc1nc(N)nc(Cl)n1`, the Potency result was “inactive”. Still for that read-out and setting: in the case of `CC1CCc2nccnc21` (stereo not given) it was “inactive”; in that of `Nc1nc2ccc(OC(F)(F)F)cc2s1`, “inactive”; in that of `NC(=O)CCCCC(N)=O`, “inactive”. Same read-out and setting: the result for `CSSc1ccoc1C` reads “inactive”; that for `CC[C@H]1OC(=O)[C@H](C)[C@@H](O[C@H]2C[C@@](C)(OC)[C@@H](O)[C@H](C)O2)[C@H](C)[C@@H](O[C@@H]2O[C@H](C)C[C@H](N(C)C)[C@H]2O)[C@](C)(O)C[C@@H](C)C(=O)[C@H](C)[C@@H](O)[C@]1(C)O`, “inactive”. Still for that read-out and setting: in the case of `Cc1oc(=O)oc1COC(=O)[C@@H]1N2C(=O)[C@@H](NC(=O)[C@H](N)c3ccccc3)[C@H]2SC1(C)C` it was “inactive”; in that of `CN=C(N)NC(=O)Nc1c(C)cccc1C`, “inactive”.

The values are drawn from PubChem BioAssay (Tox21).
